Results reported in the supplement of paper PMC10849652.
Of roughly 7,900 targets only a part is listed; those with a hit were picked by preference. About 0.6% of all pairs of compound and target were hits.

Key:
Assay in all cases: log2 fold change, soluble protein after heating vs DMSO (PISA); higher = thermal stabilisation; K562 cells, 10 uM, 30 min; active = over 0.2 and 3.5 SD of the protein, either way, in both replicates (recomputed)
saracatinib = compound: CN1CCN(CCOc2cc(OC3CCOCC3)c3c(Nc4c(Cl)ccc5c4OCO5)ncnc3c2)CC1 [saracatinib]
Procedure, shortened: (§1)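 Aliquots of K562 cells (2×10^6 cells/mL) treated with 10 μM compound for 30 min were heated for 3 min over 48°C-58°C. After pooling and extraction in PBS with 0.5% NP-40 at 4°C, soluble protein from a 21,000xg, 90 min spin was quantified by TMTpro 16plex LC-MS/MS with channel sums equalised. Thermal stability is expressed against control samples, from duplicates, as a log2 fold change.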

sotrastaurin = compound: CN1CCN(c2nc(C3=C(c4c[nH]c5ccccc45)C(=O)NC3=O)c3ccccc3n2)CC1 [sotrastaurin]
Procedure, shortened: as §1

alvocidib = compound: CN1CC[C@H](c2c(O)cc(O)c3c(=O)cc(-c4ccccc4Cl)oc23)[C@H](O)C1 [alvocidib]
Procedure, shortened: as §1

Tubastatin A = compound: CN1CCc2c(c3ccccc3n2Cc2ccc(C(=O)NO)cc2)C1 [Tubastatin A]
Procedure, shortened: as §1

[1] = compound: CNC(=O)C1=CC=CC=C1NC2=NC(=NC=C2Cl)NC3=C(C=C(C=C3)N4CCOCC4)OC
Procedure, shortened: as §1

defactinib = compound: CNC(=O)c1ccc(Nc2ncc(C(F)(F)F)c(NCc3nccnc3N(C)S(C)(=O)=O)n2)cc1 [defactinib]
Procedure, shortened: as §1

rucaparib = compound: CNCc1ccc(-c2[nH]c3cc(F)cc4c3c2CCNC4=O)cc1 [rucaparib]
Procedure, shortened: as §1

[2] = compound: CNc1nc(-c2ccc3c(N)n[nH]c3c2)cc(N2C[C@@H](C(=O)NC3CCCCC3)CC[C@H]2C)n1
Procedure, shortened: as §1

encorafenib = compound: COC(=O)N[C@@H](C)CNc1nccc(-c2cn(C(C)C)nc2-c2cc(Cl)cc(NS(C)(=O)=O)c2F)n1 [encorafenib]
Procedure, shortened: as §1

[3] = compound: COC(=O)[C@H](CCSC)NC(=O)C1=C(C=C(C=C1)NC[C@H](CS)N)C2=CC=CC=C2
Procedure, shortened: as §1

Measured: log2 fold change

SP3 (UniProt Q02447)
Sequence of UniProt Q02447 (Q02447 whole entry, looked up): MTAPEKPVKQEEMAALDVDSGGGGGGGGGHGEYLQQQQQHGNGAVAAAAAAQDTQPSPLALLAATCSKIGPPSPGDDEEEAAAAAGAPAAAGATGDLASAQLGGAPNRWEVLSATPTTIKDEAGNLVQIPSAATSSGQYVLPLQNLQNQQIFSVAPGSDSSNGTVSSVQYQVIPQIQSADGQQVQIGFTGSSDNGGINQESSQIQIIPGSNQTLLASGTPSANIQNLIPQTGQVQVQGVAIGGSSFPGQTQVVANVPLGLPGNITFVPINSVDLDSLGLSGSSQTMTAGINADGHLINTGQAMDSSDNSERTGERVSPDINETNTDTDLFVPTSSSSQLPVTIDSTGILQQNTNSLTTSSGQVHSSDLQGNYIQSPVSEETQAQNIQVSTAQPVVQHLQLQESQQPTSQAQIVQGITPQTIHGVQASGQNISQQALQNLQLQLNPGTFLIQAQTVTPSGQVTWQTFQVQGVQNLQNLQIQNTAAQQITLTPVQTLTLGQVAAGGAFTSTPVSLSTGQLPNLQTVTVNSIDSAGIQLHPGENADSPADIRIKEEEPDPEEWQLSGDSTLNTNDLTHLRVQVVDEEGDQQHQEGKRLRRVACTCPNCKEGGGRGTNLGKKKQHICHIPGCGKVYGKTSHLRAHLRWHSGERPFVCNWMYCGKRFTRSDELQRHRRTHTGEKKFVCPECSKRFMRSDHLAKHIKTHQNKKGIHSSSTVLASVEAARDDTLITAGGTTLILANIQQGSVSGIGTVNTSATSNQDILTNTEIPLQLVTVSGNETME
inactive: saracatinib 0.048 | sotrastaurin -0.122 | alvocidib 0.033 | Tubastatin A -0.205 | [1] -0.032 | defactinib 0.042 | rucaparib -0.004 | [2] -0.05 | encorafenib -0.053 | [3] 0.04

TAX1BP1 (UniProt Q86VP1)
inactive: saracatinib 0.016 | sotrastaurin -0.057 | alvocidib -0.028 | Tubastatin A -0.01 | [1] -0.016 | defactinib -0.038 | rucaparib -0.003 | [2] -0.06 | encorafenib 0.025 | [3] 0.054

TIMM13 (UniProt Q9Y5L4)
Sequence of UniProt Q9Y5L4 (Q9Y5L4 whole entry, looked up): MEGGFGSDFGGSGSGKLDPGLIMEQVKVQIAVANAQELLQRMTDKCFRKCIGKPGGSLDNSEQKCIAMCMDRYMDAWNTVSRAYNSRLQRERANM
inactive: saracatinib 0.065 | sotrastaurin -0.007 | alvocidib -0.035 | Tubastatin A -0.007 | [1] 0.007 | defactinib -0.038 | rucaparib -0.028 | [2] 0.043 | encorafenib 0.044 | [3] 0

SPTBN4 (UniProt Q9H254)
Sequence of UniProt Q9H254 (Q9H254 whole entry, looked up): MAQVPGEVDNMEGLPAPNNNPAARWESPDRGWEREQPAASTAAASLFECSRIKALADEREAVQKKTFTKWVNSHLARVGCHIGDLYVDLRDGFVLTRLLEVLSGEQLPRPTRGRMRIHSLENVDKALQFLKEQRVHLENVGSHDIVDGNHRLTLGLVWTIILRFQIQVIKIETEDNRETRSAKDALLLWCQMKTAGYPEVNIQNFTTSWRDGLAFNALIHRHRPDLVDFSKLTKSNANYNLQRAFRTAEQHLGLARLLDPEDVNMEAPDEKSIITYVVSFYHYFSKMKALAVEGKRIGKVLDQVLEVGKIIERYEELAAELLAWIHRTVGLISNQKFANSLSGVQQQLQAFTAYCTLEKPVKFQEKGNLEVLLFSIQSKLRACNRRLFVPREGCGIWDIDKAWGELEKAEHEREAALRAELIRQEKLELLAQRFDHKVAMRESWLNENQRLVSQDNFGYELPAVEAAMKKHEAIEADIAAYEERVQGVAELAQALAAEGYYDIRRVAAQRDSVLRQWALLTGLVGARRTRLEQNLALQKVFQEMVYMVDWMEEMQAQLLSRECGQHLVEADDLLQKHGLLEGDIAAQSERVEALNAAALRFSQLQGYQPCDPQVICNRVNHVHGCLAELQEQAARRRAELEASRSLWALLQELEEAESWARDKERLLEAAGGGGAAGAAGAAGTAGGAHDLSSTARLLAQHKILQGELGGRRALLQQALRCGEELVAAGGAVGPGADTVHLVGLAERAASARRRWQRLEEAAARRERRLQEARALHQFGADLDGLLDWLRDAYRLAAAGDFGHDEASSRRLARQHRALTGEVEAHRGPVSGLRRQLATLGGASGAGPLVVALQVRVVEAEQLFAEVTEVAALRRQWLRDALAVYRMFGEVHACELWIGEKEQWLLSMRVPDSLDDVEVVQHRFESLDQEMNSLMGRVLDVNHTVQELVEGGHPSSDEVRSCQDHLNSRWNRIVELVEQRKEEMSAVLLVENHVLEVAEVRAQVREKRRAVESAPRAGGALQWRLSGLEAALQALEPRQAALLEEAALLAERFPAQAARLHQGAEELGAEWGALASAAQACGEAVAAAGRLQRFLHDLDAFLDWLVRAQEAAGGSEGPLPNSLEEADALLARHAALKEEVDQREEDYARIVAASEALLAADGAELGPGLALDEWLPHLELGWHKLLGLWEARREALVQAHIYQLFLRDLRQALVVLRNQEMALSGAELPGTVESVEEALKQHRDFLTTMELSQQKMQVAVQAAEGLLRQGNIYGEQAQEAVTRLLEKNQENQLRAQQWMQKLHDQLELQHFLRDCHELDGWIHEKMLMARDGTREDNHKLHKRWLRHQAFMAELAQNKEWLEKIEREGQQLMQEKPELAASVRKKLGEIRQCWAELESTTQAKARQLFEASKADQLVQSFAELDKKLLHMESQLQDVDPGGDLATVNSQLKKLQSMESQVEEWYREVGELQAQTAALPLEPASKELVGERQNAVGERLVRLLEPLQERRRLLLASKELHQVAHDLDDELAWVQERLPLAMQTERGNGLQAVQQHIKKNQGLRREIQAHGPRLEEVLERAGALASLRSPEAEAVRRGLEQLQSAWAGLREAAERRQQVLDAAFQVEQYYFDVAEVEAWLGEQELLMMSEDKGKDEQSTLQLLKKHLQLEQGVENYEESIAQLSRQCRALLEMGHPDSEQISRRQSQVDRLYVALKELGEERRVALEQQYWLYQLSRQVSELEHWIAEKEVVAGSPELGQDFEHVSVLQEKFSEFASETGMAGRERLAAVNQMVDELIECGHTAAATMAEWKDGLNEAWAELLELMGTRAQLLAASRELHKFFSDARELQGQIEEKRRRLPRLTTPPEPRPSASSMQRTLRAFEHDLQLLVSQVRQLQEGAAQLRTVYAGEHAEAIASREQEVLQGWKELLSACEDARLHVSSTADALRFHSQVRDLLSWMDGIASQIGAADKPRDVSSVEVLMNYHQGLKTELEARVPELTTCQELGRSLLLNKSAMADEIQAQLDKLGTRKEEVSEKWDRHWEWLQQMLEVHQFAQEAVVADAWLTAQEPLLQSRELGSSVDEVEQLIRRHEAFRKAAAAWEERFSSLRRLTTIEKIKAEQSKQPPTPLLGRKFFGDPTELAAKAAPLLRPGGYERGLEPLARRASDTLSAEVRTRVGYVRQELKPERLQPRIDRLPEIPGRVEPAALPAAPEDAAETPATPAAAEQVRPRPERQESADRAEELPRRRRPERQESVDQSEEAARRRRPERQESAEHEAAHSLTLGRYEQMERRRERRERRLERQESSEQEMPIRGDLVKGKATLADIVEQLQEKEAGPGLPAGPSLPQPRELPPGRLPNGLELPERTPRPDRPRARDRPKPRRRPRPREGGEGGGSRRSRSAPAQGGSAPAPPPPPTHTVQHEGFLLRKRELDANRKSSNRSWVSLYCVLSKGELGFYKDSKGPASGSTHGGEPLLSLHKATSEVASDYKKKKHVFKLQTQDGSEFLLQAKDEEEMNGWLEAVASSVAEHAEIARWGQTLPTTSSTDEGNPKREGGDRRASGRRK
inactive: saracatinib -0.056 | sotrastaurin 0.009 | alvocidib 0.095 | Tubastatin A -0.005 | [1] -0.284 | defactinib 0.039 | rucaparib 0.059 | [2] -0.035 | encorafenib -0.076 | [3] -0.002

SRSF11 (UniProt Q05519)
Sequence of UniProt Q05519 (Q05519 whole entry, looked up): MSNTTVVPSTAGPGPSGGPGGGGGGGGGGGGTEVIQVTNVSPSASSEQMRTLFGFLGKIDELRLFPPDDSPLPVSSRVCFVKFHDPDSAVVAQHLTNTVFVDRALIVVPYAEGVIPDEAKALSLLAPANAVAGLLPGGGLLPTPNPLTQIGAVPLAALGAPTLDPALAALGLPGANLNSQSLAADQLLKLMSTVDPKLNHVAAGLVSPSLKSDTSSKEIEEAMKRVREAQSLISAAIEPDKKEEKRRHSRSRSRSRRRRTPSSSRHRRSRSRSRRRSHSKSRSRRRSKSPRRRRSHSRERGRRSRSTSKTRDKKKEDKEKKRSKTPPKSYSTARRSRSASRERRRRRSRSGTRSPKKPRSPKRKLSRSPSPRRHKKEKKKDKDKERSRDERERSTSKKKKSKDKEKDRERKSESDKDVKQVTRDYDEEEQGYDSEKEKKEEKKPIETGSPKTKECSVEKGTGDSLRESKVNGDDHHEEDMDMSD
inactive: saracatinib 0.062 | sotrastaurin -0.059 | alvocidib -0.209 | Tubastatin A 0.015 | [1] -0.243 | defactinib -0.174 | rucaparib 0.005 | [2] -0.089 | encorafenib -0.016 | [3] -0.045

SNX2 (UniProt O60749)
inactive: saracatinib 0.006 | sotrastaurin 0.002 | alvocidib -0.089 | Tubastatin A 0.004 | [1] -0.114 | defactinib -0.068 | rucaparib -0.004 | [2] 0.024 | encorafenib 0 | [3] -0.029

TLK2 isoform 2 (UniProt Q86UE8)
inactive: saracatinib 0.048 | sotrastaurin -0.012 | alvocidib -0.027 | Tubastatin A 0.014 | [1] -0.031 | defactinib 0 | rucaparib -0.051 | [2] -0.003 | encorafenib -0.006 | [3] 0

STX17 (UniProt P56962)
Sequence of UniProt P56962 (P56962 whole entry, looked up): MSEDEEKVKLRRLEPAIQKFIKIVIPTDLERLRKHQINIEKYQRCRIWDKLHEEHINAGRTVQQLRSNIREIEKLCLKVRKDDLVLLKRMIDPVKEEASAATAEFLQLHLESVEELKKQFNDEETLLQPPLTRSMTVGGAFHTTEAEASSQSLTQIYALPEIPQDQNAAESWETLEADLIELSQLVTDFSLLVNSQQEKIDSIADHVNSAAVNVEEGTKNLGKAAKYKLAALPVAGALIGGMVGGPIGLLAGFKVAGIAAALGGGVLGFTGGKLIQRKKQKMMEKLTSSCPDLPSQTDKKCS
inactive: saracatinib -0.038 | sotrastaurin 0 | alvocidib -0.217 | Tubastatin A 0.044 | [1] 0.021 | defactinib -0.266 | rucaparib 0.152 | [2] 0.127 | encorafenib 0.091 | [3] -0.001

SNX1 (UniProt Q13596)
inactive: saracatinib 0.006 | sotrastaurin -0.006 | alvocidib -0.084 | Tubastatin A -0.021 | [1] -0.112 | defactinib -0.036 | rucaparib -0.023 | [2] 0.028 | encorafenib 0.024 | [3] -0.026

TAF6L (UniProt Q9Y6J9)
inactive: saracatinib 0.148 | sotrastaurin -0.2 | alvocidib -0.055 | Tubastatin A -0.012 | [1] -0.044 | [2] 0.035

SRSF7 (UniProt Q16629)
Sequence of UniProt Q16629 (Q16629 whole entry, looked up): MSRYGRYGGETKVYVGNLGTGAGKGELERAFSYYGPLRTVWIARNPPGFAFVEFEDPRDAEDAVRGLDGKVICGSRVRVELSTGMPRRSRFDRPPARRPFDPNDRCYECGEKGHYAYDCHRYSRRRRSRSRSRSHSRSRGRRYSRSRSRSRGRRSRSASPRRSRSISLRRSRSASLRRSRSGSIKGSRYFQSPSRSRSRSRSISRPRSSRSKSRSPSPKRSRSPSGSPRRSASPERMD
inactive: saracatinib -0.014 | sotrastaurin 0.12 | alvocidib 0.291 | Tubastatin A 0.006 | [1] -0.226 | defactinib 0.168 | rucaparib 0.3 | [2] -0.04 | encorafenib 0.038 | [3] 0.042

TEX264 (UniProt Q9Y6I9)
Sequence of UniProt Q9Y6I9 (Q9Y6I9 whole entry, looked up): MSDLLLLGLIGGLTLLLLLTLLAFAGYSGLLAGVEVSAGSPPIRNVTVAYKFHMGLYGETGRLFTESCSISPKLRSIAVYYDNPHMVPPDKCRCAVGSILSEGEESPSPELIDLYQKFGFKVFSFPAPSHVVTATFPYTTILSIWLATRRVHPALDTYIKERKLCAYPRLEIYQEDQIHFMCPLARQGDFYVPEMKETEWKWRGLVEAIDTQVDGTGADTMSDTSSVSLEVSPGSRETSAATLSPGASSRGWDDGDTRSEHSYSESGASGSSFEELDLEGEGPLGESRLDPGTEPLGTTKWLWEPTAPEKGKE
active: [2] 0.629
inactive: saracatinib -0.041 | sotrastaurin -0.027 | alvocidib -0.036 | Tubastatin A -0.077 | [1] 0.13 | defactinib 0.112 | rucaparib 0.407 | encorafenib -0.039 | [3] 0.071

SLC25A4 (UniProt P12235)
inactive: saracatinib -0.022 | sotrastaurin 0.029 | alvocidib 0.068 | Tubastatin A -0.138 | [1] 0.044 | defactinib 0.012 | rucaparib -0.061 | [2] -0.026 | encorafenib -0.001 | [3] 0.019

SPECC1 (UniProt Q5M775)
inactive: saracatinib -0.171 | sotrastaurin 0.093 | alvocidib 0.06 | Tubastatin A -0.024 | [1] -0.069 | defactinib 0 | rucaparib 0.091 | [2] -0.104 | encorafenib -0.015 | [3] -0.062

SNRNP27 (UniProt Q8WVK2)
inactive: saracatinib -0.071 | sotrastaurin 0.048 | alvocidib 0.062 | Tubastatin A -0.023 | [1] -0.036 | defactinib 0.015 | rucaparib 0.049 | [2] -0.09 | encorafenib -0.061 | [3] 0.097

TGFBRAP1 (UniProt Q8WUH2)
inactive: saracatinib -0.124 | sotrastaurin 0.048 | alvocidib -0.008 | Tubastatin A 0.134 | [1] 0.047 | defactinib -0.061 | rucaparib 0.097 | [2] -0.051 | encorafenib 0.076 | [3] -0.109

SPART (UniProt Q8N0X7)
inactive: saracatinib -0.03 | sotrastaurin -0.011 | alvocidib -0.063 | Tubastatin A -0.05 | [1] 0.001 | defactinib -0.109 | rucaparib -0.02 | [2] -0.032 | encorafenib 0.027 | [3] -0.014

SLC27A2 (UniProt O14975)
inactive: saracatinib 0 | sotrastaurin 0.005 | alvocidib -0.079 | Tubastatin A -0.015 | [1] 0.144 | defactinib -0.006 | rucaparib 0.056 | encorafenib 0.015 | [3] -0.034
active: [2] 0.333

SLC35B1 isoform 2 (UniProt P78383)
inactive: saracatinib 0.036 | sotrastaurin -0.03 | alvocidib 0.031 | Tubastatin A 0.037 | [1] -0.003 | defactinib 0.026 | rucaparib -0.051 | [2] 0.011 | encorafenib 0.132 | [3] -0.127

SSR4 (UniProt P51571)
Sequence of UniProt P51571 (P51571 whole entry, looked up): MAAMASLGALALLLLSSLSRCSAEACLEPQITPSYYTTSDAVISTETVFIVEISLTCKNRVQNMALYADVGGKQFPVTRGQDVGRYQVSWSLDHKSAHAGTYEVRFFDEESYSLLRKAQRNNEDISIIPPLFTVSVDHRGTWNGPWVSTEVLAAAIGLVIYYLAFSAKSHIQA
inactive: saracatinib -0.008 | sotrastaurin 0.013 | alvocidib -0.035 | Tubastatin A 0.006 | [1] 0.014 | defactinib 0.015 | rucaparib 0 | [2] 0.004 | encorafenib -0.028 | [3] -0.007

SLC6A6 (UniProt P31641)
inactive: saracatinib -0.011 | sotrastaurin 0.041 | alvocidib -0.031 | Tubastatin A -0.143 | [1] -0.029 | defactinib -0.051 | rucaparib 0.065 | [2] -0.061 | encorafenib -0.051 | [3] -0.009

SUN2 (UniProt Q9UH99)
inactive: saracatinib -0.029 | sotrastaurin -0.09 | alvocidib 0.015 | Tubastatin A 0.053 | [1] -0.068 | defactinib -0.05 | rucaparib 0.03 | [2] -0.066 | encorafenib 0.067 | [3] 0.023

TBRG4 (UniProt Q969Z0)
inactive: saracatinib -0.093 | sotrastaurin -0.431 | alvocidib -0.345 | Tubastatin A 0.044 | [1] -0.177 | defactinib -0.25 | rucaparib 0.008 | [2] -0.144 | encorafenib 0.071 | [3] -0.062

SLC27A1 (UniProt Q6PCB7)
inactive: saracatinib -0.007 | sotrastaurin 0.013 | alvocidib -0.203 | Tubastatin A -0.252 | [1] -0.011 | defactinib 0.064 | [2] 0.146 | [3] -0.183

SRFBP1 (UniProt Q8NEF9)
inactive: saracatinib 0.038 | sotrastaurin -0.01 | alvocidib 0.096 | Tubastatin A 0.084 | [1] 0.052 | [2] -0.15 | encorafenib -0.057
active: rucaparib 0.446

TIMM29 (UniProt Q9BSF4)
inactive: saracatinib 0.054 | sotrastaurin 0.051 | alvocidib -0.068 | Tubastatin A 0.003 | [1] -0.03 | defactinib 0.1 | rucaparib -0.008 | [2] 0.002 | encorafenib -0.098 | [3] 0.13

SUCLG1 (UniProt P53597)
inactive: saracatinib 0.042 | sotrastaurin 0.019 | alvocidib -0.028 | Tubastatin A -0.005 | [1] 0.015 | defactinib -0.057 | rucaparib 0.016 | [2] -0.006 | encorafenib -0.001 | [3] 0.016

SMIM20 isoform 2 (UniProt Q8N5G0)
Sequence of UniProt Q8N5G0 (Q8N5G0 whole entry, looked up): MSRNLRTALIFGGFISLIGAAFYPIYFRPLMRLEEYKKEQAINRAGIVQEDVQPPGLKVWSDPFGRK
inactive: saracatinib 0 | sotrastaurin 0.056 | alvocidib -0.024 | Tubastatin A -0.013 | [1] 0.018 | defactinib -0.138 | rucaparib -0.088 | [2] -0.094 | encorafenib -0.055 | [3] -0.143

SNX15 (UniProt Q9NRS6)
inactive: saracatinib -0.039 | sotrastaurin -0.048 | alvocidib 0.133 | Tubastatin A 0.045 | defactinib -0.177 | rucaparib -0.063 | [2] -0.043 | encorafenib 0.098 | [3] 0.025

TM9SF2 (UniProt Q99805)
inactive: saracatinib 0.038 | sotrastaurin -0.01 | alvocidib -0.039 | Tubastatin A -0.001 | [1] 0.005 | defactinib 0.006 | rucaparib 0.015 | [2] -0.031 | encorafenib 0.001 | [3] -0.069
